23 compounds from PubChem BioAssay can be followed below.

Assay [1] can be described thus: stimulators of insulin release from INS-1E, primary screen, cell-based, 5 mM glucose, NPC library (AID 1117329;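 active means compound raises insulin release from rat beta cells at 5 mM glucose, no numeric limit stated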; further: reference of the scale not given here). Conditions: rat INS-1E insulin secretion, at 10 µM, hits give high values.
The nature of assay [2]: growth inhibition of GSK3B-pretreated HCT116 cells – cell-based, CellTiter-Glo, 0.2 to 20 µM (AID 1117336;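 active means compounds lowering colon cancer cell viability after pretreatment blocking the GSK3B kinase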). Conditions: HCT116 viability after GSK3B inhibitor, at 20 µM, hits give high values.
Assay [3] can be described thus: inhibition of endothelial tube formation, primary screen, imaging, VEGF stimulated, CD31 staining, tube area, NPC library (AID 1117340). The settings on record: VEGF-stimulated ADSC/ECFC co-culture, at 10 µM, hits give high values.
Assay [4] in a line: GLP1 release stimulators, primary, NCI-H716, NPC library (AID 1117341;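 active means compound raises GLP1 secretion from the human gut endocrine cells, with no numeric limit stated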; further: reference of the scale not given here). The settings on record: NCI-H716 cells, at 10 µM, hits give high values.
The nature of assay [5]: HCT116 colon cancer cell growth inhibition, primary screen, CellTiter-Glo luminescence, NPC library (AID 1117342;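 active means compounds that lower survival of HCT116 colon cancer cells in the luminescence readout, no numeric limit stated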). The settings on record: at 20 µM (top of the series).
Assay [6] in a line: reduced SW480 viability measured with CellTiter-Glo, NPC library, primary (AID 1117343;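 active means compounds that lower viability of the colon cancer cells in the luminescence readout, with no numeric limit stated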). The settings on record: CellTiter-Glo luminescence; at 20 µM (top of the series).
Assay [7] can be described thus: NPC library primary testing for decreased DLD-1 cell viability via CellTiter-Glo (AID 1117346;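 active means compounds that lower survival of DLD-1 colon cancer cells in the luminescence readout, no cutoff given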). Conditions: DLD-1 viability, CellTiter-Glo luminescence; at 20 µM (top of the series).

A number with no mark means an inactive call. Activity calls are given as the source filed them.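 How the source made its calls, unless noted: active means compound that reduces growth-factor-driven endothelial tube area in a mixed cell culture, no cutoff stated; inactive means the rest.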

For `C#CCN[C@@H]1CCc2ccccc21`, the insulin secretion stimulation in assay [1] is 2.6%. Moreover, in assay [2], the viability decrease was -29.8%. For the same compound, the tube area decrease in assay [3] was 3.2%. Also, the GLP1 secretion stimulation in assay [4] is 0%. Besides, the inhibition of viability in assay [5] is -2%. Further, the viability decrease (inhibition) was -41% in assay [6] and -21.6% in assay [7].

With `CC(C)(C(=O)c1cccnc1)c1cccnc1`, in assay [1], the insulin secretion stimulation is 0.7%. The viability decrease in assay [2] is -5.6%. In addition, the tube area decrease in assay [3] is 4.4%. In assay [4], the GLP1 secretion stimulation was 0.8%. In assay [5], the inhibition of viability was 0.97%. Besides, the viability decrease (inhibition) was 1.2% in assay [6] and -9.4% in assay [7].

Turning to `O=C1Nc2ccc(Cl)cc2[C@@](C#CC2CC2)(C(F)(F)F)O1`, the insulin secretion stimulation in assay [1] is 11.3%. For the same compound, the viability decrease in assay [2] is 86.5% (active). For the same compound, the tube area decrease in assay [3] is -16%. Moreover, the GLP1 secretion stimulation in assay [4] was 21% (active). Moreover, the inhibition of viability in assay [5] was 87.9% (active). Besides, the viability decrease (inhibition) in assay [6] was 114% (active); in assay [7], 49.4%.

Regarding `Cc1cc2c(C(C)C)c(O)c(O)c(C=O)c2c(O)c1-c1c(C)cc2c(C(C)C)c(O)c(O)c(C=O)c2c1O`, in assay [1], the insulin secretion stimulation was 0.5%. In addition, the viability decrease in assay [2] was 82% (active). Further, the tube area decrease in assay [3] is 110% (active). Further, the GLP1 secretion stimulation in assay [4] is 76.4% (active). Moreover, the inhibition of viability in assay [5] was 91.7% (active). Moreover, the viability decrease (inhibition) in assay [6] was 108% (active); in assay [7] it was 64.1% (active).

Regarding `O=C(O)CCNC(=O)c1ccc(N=Nc2ccc(O)c(C(=O)O)c2)cc1`, the insulin secretion stimulation in assay [1] is 5.4%. In addition, in assay [2], the viability decrease was 5.2%. The tube area decrease in assay [3] is 11.5%. For the same compound, the GLP1 secretion stimulation in assay [4] was 1.6%. In assay [5], the inhibition of viability is 6.1%. Moreover, the viability decrease (inhibition) in assay [6] was 57.8% (active); in assay [7], 6.7%.

As to `CCC(C)n1ncn(-c2ccc(N3CCN(c4ccc(OC[C@H]5CO[C@](Cn6cncn6)(c6ccc(Cl)cc6Cl)O5)cc4)CC3)cc2)c1=O` (stereo partly specified), in assay [1], the insulin secretion stimulation was 0.4%. In addition, the viability decrease in assay [2] is 68.8% (active). Also, the tube area decrease in assay [3] was 96.5% (active). The GLP1 secretion stimulation in assay [4] is 2.2%. In addition, the inhibition of viability in assay [5] was 75.3% (active). Besides, the values for the viability decrease (inhibition) in assay [6] and in assay [7] were 112% (active) and 40.6%, respectively.

On to `C[C@@H]1CN(c2c(F)c(F)c3c(=O)c(C(=O)O)cn(C4CC4)c3c2F)C[C@H](C)N1`, for which, in assay [1], the insulin secretion stimulation was -0.9%. The viability decrease in assay [2] is -4.4%. In assay [3], the tube area decrease is -17.5%. Further, in assay [4], the GLP1 secretion stimulation is -0.3%. The inhibition of viability in assay [5] is 4.9%. The viability decrease (inhibition) in assay [6] was 24.4%; in assay [7], -6.7%.

Regarding `NC(CS)C(=O)O` (stereo unspecified), the insulin secretion stimulation in assay [1] was -0.5%. Also, the viability decrease in assay [2] is -0.35%. Further, in assay [3], the tube area decrease was 3.4%. Moreover, the GLP1 secretion stimulation in assay [4] was -1.7%. Moreover, the inhibition of viability in assay [5] is 16.7%. In addition, the viability decrease (inhibition) in assay [6] was 34.5%; in assay [7], 32.7%.

Take `COCc1c(C(C)C)nc(C(C)C)c(/C=C/[C@@H](O)C[C@@H](O)CC(=O)O)c1-c1ccc(F)cc1`: the insulin secretion stimulation in assay [1] is -0.8%. Also, in assay [2], the viability decrease was 107% (active). For the same compound, the tube area decrease in assay [3] is 107% (active). Moreover, the GLP1 secretion stimulation in assay [4] is 3.1%. Besides, in assay [5], the inhibition of viability was 112% (active). Also, the viability decrease (inhibition) in assay [6] is 151% (active); in assay [7], 98.6% (active).

In the case of `NC(=O)OCC(COC(N)=O)c1ccccc1`, in assay [1], the insulin secretion stimulation is 0.3%. Further, in assay [2], the viability decrease is -7.4%. Besides, the tube area decrease in assay [3] is -7.6%. Besides, in assay [4], the GLP1 secretion stimulation is -3%. For the same compound, the inhibition of viability in assay [5] is 4.1%. Moreover, the figures for the viability decrease (inhibition) in assay [6] and in assay [7] were -7.2% and -12%, respectively.

For the compound `C[C@H](NC(CCc1ccccc1)C(=O)O)C(=O)N1CCC[C@H]1C(=O)O` (stereo partly specified), the insulin secretion stimulation in assay [1] was 0.1%. Also, the viability decrease in assay [2] was -6.3%. Further, in assay [3], the tube area decrease was -8%. Further, the GLP1 secretion stimulation in assay [4] was 1.4%. In addition, the inhibition of viability in assay [5] is 2.7%. Besides, the viability decrease (inhibition) in assay [6] was -8.4%; in assay [7], -2.7%.

Regarding `COc1ccc2nc(S(=O)Cc3ncc(C)c(OC)c3C)[nH]c2c1` (stereo unspecified), the insulin secretion stimulation in assay [1] is 0.4%. Moreover, the viability decrease in assay [2] is 13.3%. The tube area decrease in assay [3] was 29.3%. In addition, the GLP1 secretion stimulation in assay [4] is 1.7%. Further, the inhibition of viability in assay [5] is -0.23%. Besides, the viability decrease (inhibition) is -451% in assay [6] and -12.7% in assay [7].

As for `CCN1CCN(c2cc3c(cc2F)c(=O)c(C(=O)O)cn3C2CC2)CC1`, the insulin secretion stimulation in assay [1] is -0.15%. Also, the viability decrease in assay [2] is 38%. For the same compound, the tube area decrease in assay [3] is 8.4%. The GLP1 secretion stimulation in assay [4] is 0.4%. The inhibition of viability in assay [5] is 36.2%. Moreover, the viability decrease (inhibition) in assay [6] is 11.7%; in assay [7], -6.2%.

`CC(c1cc2ccccc2s1)N(O)C(N)=O` (stereo unspecified): the insulin secretion stimulation in assay [1] is -0.1%. Further, in assay [2], the viability decrease is -6.5%. Further, the tube area decrease in assay [3] was -39.9%. Moreover, the GLP1 secretion stimulation in assay [4] was -1.4%. For the same compound, the inhibition of viability in assay [5] is -15.9%. The viability decrease (inhibition) is 9.4% in assay [6] and -3.8% in assay [7].

For `NCCS(=O)(=O)O`, the insulin secretion stimulation in assay [1] is 2.6%. Also, the viability decrease in assay [2] is -1.3%. Moreover, the tube area decrease in assay [3] was -12%. In addition, the GLP1 secretion stimulation in assay [4] was 0.3%. Moreover, the inhibition of viability in assay [5] is -12.3%. The figures for the viability decrease (inhibition) in assay [6] and in assay [7] were -4.6% and -1.5%, respectively.

Consider `CC(=O)NS(=O)(=O)c1ccc(N)cc1`, for which, in assay [1], the insulin secretion stimulation was -1.9%. For the same compound, the viability decrease in assay [2] was -5.2%. Further, the tube area decrease in assay [3] is 14.5%. Also, the GLP1 secretion stimulation in assay [4] was -1.7%. Also, in assay [5], the inhibition of viability was 1.2%. Also, the figures for the viability decrease (inhibition) in assay [6] and in assay [7] were -3.2% and -1.3%, respectively.

Take `O=c1[nH]cnc2c1ncn2[C@H]1CC[C@@H](CO)O1`: the insulin secretion stimulation in assay [1] was 3.9%. Also, the viability decrease in assay [2] is -9%. Moreover, in assay [3], the tube area decrease is -4.4%. For the same compound, the GLP1 secretion stimulation in assay [4] is 3.6%. The inhibition of viability in assay [5] was -3.4%. Moreover, the viability decrease (inhibition) is -7.8% in assay [6] and -6.1% in assay [7].

Consider `CO[C@H]1C=CO[C@@]2(C)Oc3c(C)c(O)c4c(O)c(c(/C=N/N5CCN(C)CC5)c(O)c4c3C2=O)NC(=O)/C(C)=C\C=C[C@H](C)[C@H](O)[C@@H](C)[C@@H](O)[C@@H](C)[C@H](OC(C)=O)[C@@H]1C`, for which the insulin secretion stimulation in assay [1] is 1.4%. Further, in assay [2], the viability decrease is 67.8% (active). For the same compound, the tube area decrease in assay [3] was 48.6% (active). The GLP1 secretion stimulation in assay [4] was -1.8%. Further, in assay [5], the inhibition of viability was 67.5% (active). Further, the viability decrease (inhibition) in assay [6] is 87.1% (active); in assay [7], 65.6% (active).

As for `C[n+]1c2cc(N)ccc2cc2ccc(N)cc21` (tested in a mixture with another compound), in assay [1], the insulin secretion stimulation is 0.4%. The viability decrease in assay [2] is 70.5% (active). Besides, the tube area decrease in assay [3] was -105%. In assay [4], the GLP1 secretion stimulation is 5.7%. Moreover, in assay [5], the inhibition of viability was 83.8% (active). Besides, the viability decrease (inhibition) in assay [6] is 68.8% (active); in assay [7], 95.2% (active).

Turning to `CN1CCC(=C2c3ccccc3C=Cc3ccccc32)CC1`, the insulin secretion stimulation in assay [1] was 0.2%. Further, in assay [2], the viability decrease is 48.8%. Moreover, the tube area decrease in assay [3] was 43.3% (active). Besides, the GLP1 secretion stimulation in assay [4] was 11.9%. Besides, the inhibition of viability in assay [5] is 39%. Besides, the figures for the viability decrease (inhibition) in assay [6] and in assay [7] were 100% (active) and 31.8%, respectively.

As for `Cc1nc2n(c(=O)c1CCN1CCC(c3noc4cc(F)ccc34)CC1)CCC[C@H]2O`, the insulin secretion stimulation in assay [1] was 1.1%. Besides, in assay [2], the viability decrease is -7.1%. Besides, the tube area decrease in assay [3] is 8.8%. Moreover, the GLP1 secretion stimulation in assay [4] is -0.7%. Moreover, the inhibition of viability in assay [5] was 20.5%. Moreover, the viability decrease (inhibition) was -9.1% in assay [6] and -6.6% in assay [7].

For `Cc1cnc(C(=O)O)c[n+]1[O-]`, the insulin secretion stimulation in assay [1] is 3.6%. The viability decrease in assay [2] is -16.5%. Moreover, in assay [3], the tube area decrease is 9.6%. Further, the GLP1 secretion stimulation in assay [4] is -4.7%. Besides, the inhibition of viability in assay [5] was 3%. Further, the viability decrease (inhibition) is 14.8% in assay [6] and -0.8% in assay [7].

As for `Nc1ccc(O)c(C(=O)O)c1`, in assay [1], the insulin secretion stimulation is -1.5%. Besides, the viability decrease in assay [2] was 2.55%. In addition, the tube area decrease in assay [3] is -5.5%. The GLP1 secretion stimulation in assay [4] was -4.4%. For the same compound, the inhibition of viability in assay [5] was 6.8%. In addition, the viability decrease (inhibition) in assay [6] is 22.9%; in assay [7], 20.4%.
